An excerpt weighted towards active compounds, which were near 10% of everything screened.
HEK cytotox: HEK 293 cell cytotoxicity; Potency, µM (highest dose often 115 µM), for inactives: at the top dose activity change, negative = cytotoxicity, most hits filed as inhibitors; HEK 293 viability, ATP luminescence (CellTiter-Glo), 48-72 h; actives 6.6% (n = 94,000); further: nearly all actives have a fitted effect of over 60% in size
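250 HEK 293 cells/well; compound by pintool; incubated 48 or 72 hr at 37 degree Celsius; CellTiter-Glo added, 10 min RT, luminescence imaged.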
FLuc inh: inhibitors of firefly (Photinus pyralis) luciferase. P08659. purified P. pyralis luciferase, luminescence, biochemical. Potency, µM (top dose mostly 115 µM), usual class: inhibitors. actives 2.5% (n = 76,000); further: nearly all actives have a fitted effect of over 65% in size
Target sequence (P08659 whole entry, looked up): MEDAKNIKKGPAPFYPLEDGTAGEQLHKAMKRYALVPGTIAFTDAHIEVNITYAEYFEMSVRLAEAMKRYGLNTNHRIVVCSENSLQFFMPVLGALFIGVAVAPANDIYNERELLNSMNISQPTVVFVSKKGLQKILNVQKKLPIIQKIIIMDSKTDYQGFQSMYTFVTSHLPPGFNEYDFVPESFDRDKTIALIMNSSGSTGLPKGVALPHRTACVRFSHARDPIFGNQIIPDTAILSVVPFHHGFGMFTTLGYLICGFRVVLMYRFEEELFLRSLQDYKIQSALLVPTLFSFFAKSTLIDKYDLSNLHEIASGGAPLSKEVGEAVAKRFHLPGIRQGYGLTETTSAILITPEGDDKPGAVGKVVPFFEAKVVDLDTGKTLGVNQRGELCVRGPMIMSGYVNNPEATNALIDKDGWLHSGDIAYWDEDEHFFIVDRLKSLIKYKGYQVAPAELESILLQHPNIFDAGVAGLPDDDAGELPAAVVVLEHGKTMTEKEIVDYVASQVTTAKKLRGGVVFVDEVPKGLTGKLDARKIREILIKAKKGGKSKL
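Purified P. pyralis luciferase (10nM final) in 50mM Tris acetate pH 7.5, 10mM Mg acetate, 0.01% Tween-20, 0.05% BSA with 10uM D-luciferin and 10uM ATP. Compounds titrated qHTS. Luminescence imaged on CCD.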
GPT2 inhibitor: GPT2 alanine aminotransferase inhibition | actives 0.25% (n = 100,000) | Potency, µM (highest dose often 57.7 µM), for the others: top-dose activity change, negative = inhibition, usual class: inhibitors | Q8TD30 | Recombinant GPT2, coupled pyruvate oxidase/HRP Amplex Red fluorescence; further: nearly all actives have a fitted effect of over 60% in size
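Recombinant GPT2 (10ng/uL) with 250uM a-KG and 2mM L-alanine, 30 min at room temperature, in HEPES pH 7.5 buffer. Pyruvate detected by pyruvate oxidase/HRP/Amplex Red fluorescence after 30 min in the dark; AOA (50uM) as positive control.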
NIH3T3 tox: kills NIH 3T3 cells; actives 4.3% (n = 94,000); AID 1345082; Potency, µM (top dose mostly 96.7 µM), inactives show at the highest dose activity change, negative = cytotoxicity, usual class: inhibitors; NIH 3T3 viability, CellTiter-Glo ATP luminescence, 48-72 h; further: nearly all actives have a fitted effect of over 55% in size
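First NIH 3T3 cells are plated at 400 cells/well; next compound is pinned in; then plates incubate 48 or 72 hr at 37 °C; finally CellTiter-Glo is added and luminescence read after 10 min.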
NPR1 antag: human Npr1 receptor antagonism; P16066; HEK293 hNpr1 GloSensor cGMP, ANP-stimulated luminescence; actives 1.6% (n = 76,000); Potency, µM (highest dose often 46.3 µM), inactives show at the highest dose activity change, negative = inhibition, actives largely listed as inhibitors; calls by dose curve; further: nearly all actives have a fitted effect of over 60% in size
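Compound pre-incubated 30 min at room temperature on GloSensor-loaded HEK293 cells stably carrying hNpr1 and the pGS-40F cGMP biosensor. Stimulation uses hNppA at 0.1 nM final; luminescence is taken at baseline and 20 min post-agonist.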
Starred values were filed as active, the others as inactive; i = inactive; ? = inconclusive; . = no result shown; ! = not confirmed by another sample; [ ] = another dose, or the depositor's remark. Unless noted, the call rests on the fitted dose curve; in most records, active means well fitted curve in the direction sought with a large enough effect; inconclusive means small, poorly fitted or top-dose-only effect, or another doubt; inactive means no such curve, though single readings can be large; an effect the other way counts as inactive or inconclusive. On the % scale 0 is the no-effect control and ±100 the full control effect; potency means the concentration at half of the fitted maximal effect.

SMILES | HEK cytotox | FLuc inh | GPT2 inhibitor | NIH3T3 tox | NPR1 antag
O=C(c1nc2cccnc2n(CCc2ccccc2)c1=O)N1CCC(c2ccccc2)CC1 | ? | . | 3.5% | ? | .
COc1ccc(-c2cn3c(n2)CO[C@@H](CNC(C)=O)C3)cc1 | i | 44.7µM* | 0.2%[88.5 µM] | i | 0.8%[70.6 µM]
Cc1nn(-c2ccccc2)c2c1C(C(C)C)N(C1CCN(C(=O)c3ccccc3F)C1)C2=O (stereo not given) | 79.4µM* | . | . | ? | .
O=C1Nc2ccc(-c3ccc(Cl)cc3)cc2C(=O)N2CCN(C(=O)C3CCCCC3)C[C@H]12 | 39.8µM* | i | -1.3% | ? | -20.7%
CCc1ccccc1CN1CCCC12Cc1ccccc1CNC2=O (stereo not given) | 79.4µM* | . | -2.4% | ? | .
N#Cc1cccc(-c2c(C(=O)N3CCCCC3)nc3sccn23)c1 | ? | . | -1.7%[88.5 µM] | ? | .
Cc1cc(C(=O)N(CCC(=O)NCCC(C)C)CCC(C)C)c(C)o1 | 31.6µM* | i | -2.9% | ? | -15.9%
O=C(Nc1ccc2c(c1)CCC2)C1CCN(C(=O)c2ncn3c2COC(c2ccc(F)cc2)C3)CC1 (stereo not given) | 6.8% | 28.2µM* | i | i | 1.2%
O=C(Nc1ccccc1)NC1CCN(CCn2nc3n(c2=O)CCCC3)C1 (stereo not given) | -0.5% | . | . | -7.9% | .
COc1ccccc1-c1cc(N2CCOCC2=O)c2cncn2c1 | -42.7%[172 µM] | i | ? | 100µM* | -9.3%[70.6 µM]
Clc1ccc(NCCN2CCCC2)cc1 | -23.8%[230 µM] | . | 4.3%[88.5 µM] | -4.2%[174 µM] | .
O=C(c1nnc(CNc2ccccc2)n1-c1ccccc1)N1CCC[C@@H]1C(c1ccccc1)c1ccccc1 | ? | i | i | ? | -29.7%
O=C(CC1CCCN(c2cnn(CC3CC3)c(=O)c2)C1)NCc1ccccc1 (stereo not given) | ? | i | 4.9% | 35.5µM* | -9.7%
COCCNC(=O)c1ccc(OC2CCN(C/C=C/c3ccc(F)cc3)CC2)c(Cl)c1 | 44.7µM* | i | 4.6% | ? | ?
Cc1cc(F)ccc1OC1CN(Cc2ccc(N(C)C)cc2)C1 | 79.4µM* | i | i | ? | -0.1%[70.6 µM]
O=C(CC1=C2CCCCC2N(Cc2ccccc2)C1=O)N1CCc2ccccc2C1 (stereo not given) | 50.1µM* | i | 3.5% | ? | 0.2%
O=S(=O)(N[C@H]1[C@H](O)[C@H](O)C[C@@H]1c1ccc(C(F)(F)F)cc1)c1ccc(F)cc1 | 70.8µM* | i | 2.8%[88.5 µM] | ? | -30.0%[70.6 µM]
COc1cccc(CN2CCCCCCNC(=O)[C@@H]3CCC[C@@H]32)c1OC | ? | i | -7.7% | -17.8% | -0.3%
O=C(NC1CCN(c2cc(-c3ccc(Cl)cc3)[nH]n2)C1)c1ccc(F)cc1F (stereo not given) | 50.1µM* | i | ? | ? | ?
COc1ccccc1-c1nc2nccc(-c3ccco3)n2n1 | 3.7% | ? | -2.9% | -15.0% | 3.5%
Cc1ccc(-c2cnc([C@@H]3COCCN3Cc3cn(C)c4ccccc34)[nH]2)cc1 | 56.2µM* | i | -12.2%[88.5 µM] | ? | ?
COc1ccc(Cn2c(=O)c(C(=O)N3CCN(C(=O)c4ccc(C(F)(F)F)cc4)CC3)nc3cccnc32)cc1 | ? | . | i | ? | .
CCC1Oc2ccc(NC(=O)c3cccc(OC)c3)cc2CN(Cc2ccccc2)C1=O (stereo not given) | 44.7µM* | i | -15.1% | ? | -23.0%
CN(C)c1ccc2nnc(-c3cc(C(=O)Nc4cccc(Cl)c4)ccn3)n2n1 | -27.6%[172 µM] | i | -16.4%[88.5 µM] | 7.94µM* | -16.6%[70.6 µM]
O=C(Nc1ccc(F)cc1)c1cc(-c2ccc[nH]2)n[nH]1 | -22.7% | 5.01µM* | i | -27.7% | -3.4%
SMILES | HEK cytotox | FLuc inh | GPT2 inhibitor | NIH3T3 tox | NPR1 antag
O=C(Cc1cccs1)N1CCC(n2cc(-c3nc(-c4ccccc4)no3)nn2)C1 (stereo not given) | ? | ? | i | ? | -26.3%
COCCN1Cc2ccc(NCc3ccccc3)nc2C(C)(C(=O)Nc2cccnc2)C1 (stereo not given) | ? | i | -4.6%[88.5 µM] | ? | 5.0%[70.6 µM]
COc1ccc(C(=O)N2CCc3ccc(C(=O)NCc4cccc(OC)c4)cc32)cc1 | 79.4µM* | i | i | ? | 2.0%
CC(C)(C)c1ccc(C(=O)Nc2nc3c(s2)C[C@@H]2[C@](C)(CO)[C@H](O)CC[C@@]2(C)[C@@H]3CC(=O)NC2CC2)cc1 | 44.7µM* | 44.7µM* | -2.3% | 44.7µM* | 3.3%
COc1ccc(-c2cc(C(=O)N3CCN(c4ncccn4)CC3)c3cnn(C)c3n2)cc1 | 39.8µM* | . | . | ? | .
Cn1cccc1CN1CCC(N2C(=O)C(OCC3CC3)C23CCCCC3)CC1 (stereo not given) | 44.7µM* | i | -0.6% | ? | -15.4%
O=C1OCC2(CCN(Cc3ccccc3O)C2)N1Cc1ccccc1 (stereo not given) | ? | i | -1.2%[88.5 µM] | ? | 0.8%[70.6 µM]
O=C(c1ccsc1)N1CC(Oc2ccc(-c3nc(-c4ccccc4)no3)cc2)C1 | -29.6% | 28.2µM* | -7.8% | -4.6% | 1.7%
CCN1c2cc(C(=O)Nc3ccc(OC)c(Cl)c3)ccc2C(=O)N2CCCCCC21 (stereo not given) | 11.2µM* | i | i | ? | -21.6%
CCC(=O)N1CCN(c2nc3c(s2)CC(C(=O)NCc2ccccc2)CC3)CC1 (stereo not given) | ? | i | i | -25.6% | -1.0%
COc1ccc(-c2cc(N3CCCC(NC(=O)c4ccccc4F)C3)n[nH]2)cc1 (stereo not given) | ? | ? | ? | ? | -16.8%
COc1cccc(-c2cc3c(=O)n(CCNC(=O)c4ccc(F)cc4)ccn3n2)c1 | -4.2% | i | i | -0.3% | -3.0%
COc1ccc(-c2cc(-c3ccc([S+](C)(=O)[O-])cc3)cn3cncc23)cc1 | ? | i | -2.8%[88.5 µM] | ? | -17.4%[70.6 µM]
Cn1ncc2c(C(=O)CCc3ccc(F)cc3)cc(-c3ccc(Cl)cc3Cl)nc21 | 35.5µM* | . | -19.0% | 31.6µM* | .
COc1ccc(Cl)cc1-c1ccc2c(c1)C(=O)N1CCN(C(=O)C3CCCC3)C[C@H]1C(=O)N2 | ? | i | 1.1% | ? | -6.7%
COc1cccc(CNC(=O)C2CN(S(=O)(=O)c3cccnc3)CC23CCCCC3)c1 (stereo not given) | ? | i | i | -6.4% | -4.8%
COCCN1CCCCCC(O)c2cc(C(=O)NCc3ccc(N4CCC(C)CC4)cc3)ccc21 (stereo not given) | ? | ? | i | 28.2µM* | -8.5%
O=C(NC1CCC(O)CC1)c1ccc(-c2ncc3cnc(-c4cccc(F)c4)cn23)cc1 (stereo not given) | 70.8µM* | i | i | -25.8%[138 µM] | -2.6%[70.6 µM]

Compound activity as filed in PubChem BioAssay.
